Measured values published in PubChem BioAssay AID1159580 (chemical genetic matrix, 2015).
About 2,000 (36%) of roughly 5,500 compounds were called active. Another 18% or so got no clear call; they are omitted. Cut-off read from the data, not from the text of the source: active = normalized growth mostly below about 0.91 (no sharp cut-off); inconclusive = no clear call, values can overlap the other calls; inactive = mostly above about 0.92. This is one part of the list.

Test: chemical genetic growth profiling, strain panel (AID 1159580);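 note: tested at 20 µM; growth read once vehicle control cultures reached saturation at 30 °C; 1 = growth at the plate median or of vehicle wells; lower values mean less growth of the strain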
Settings: growth OD

Measured: normalized growth

Cc1ccc(C(C)C)cc2c(C)ccc1-2
inactive: S. cerevisiae deletion strains, locus YJR043C, strain POL32, hits give low values 0.977 | S. cerevisiae deletion strains, locus YJR066W, strain TOR1, hits give low values 0.925 | S. cerevisiae deletion strains, locus YKL009W, strain mrt4, hits give low values 1.04 | S. cerevisiae deletion strains, locus YKL068W, hits give low values 1 | S. cerevisiae deletion strains, locus YKL085W, strain MDH1 (second series), hits give low values 1 | S. cerevisiae deletion strains, locus YKL085W, strain MDH1, hits give low values 1 | S. cerevisiae deletion strains, locus YKL160W, strain elf1, hits give low values 0.989 | S. cerevisiae deletion strains, locus YKL190W, strain CNB1, hits give low values 0.986 | S. cerevisiae deletion strains, locus YKR001C, strain vps1, hits give low values 1 | S. cerevisiae deletion strains, locus YKR026C, strain gcn3, hits give low values 1 | S. cerevisiae deletion strains, locus YKR091W, strain srl3, hits give low values 1 | S. cerevisiae deletion strains, locus YLL001W, strain dnm1, hits give low values 0.976 | S. cerevisiae deletion strains, locus YLL026W, hits give low values 0.998 | S. cerevisiae deletion strains, locus YLL041C, strain sdh2, hits give low values 1.01 | S. cerevisiae deletion strains, locus YLR027C, strain aat2, hits give low values 0.991 | S. cerevisiae deletion strains, locus YLR039C, strain RIC1, hits give low values 0.92 | S. cerevisiae deletion strains, locus YLR058C, strain SHM2, hits give low values 1 | S. cerevisiae deletion strains, locus YLR102C, strain apc9, hits give low values 1.02 | S. cerevisiae deletion strains, locus YLR113W, strain HOG1, hits give low values 1.03 | S. cerevisiae deletion strains, locus YLR221C, strain rsa3, hits give low values 1.02 | S. cerevisiae deletion strains, locus YLR258W, strain gsy2, hits give low values 0.999 | S. cerevisiae deletion strains, locus YLR262C, strain YPT6 (second series), hits give low values 1.01 | S. cerevisiae deletion strains, locus YLR262C, strain YPT6, hits give low values 0.909 | S. cerevisiae deletion strains, locus YLR268W, strain sec22, hits give low values 1.01 | S. cerevisiae deletion strains, locus YLR320W, strain mms22, hits give low values 1.01 | S. cerevisiae deletion strains, locus YLR330W, strain CHS5, hits give low values 1 | S. cerevisiae deletion strains, locus YLR342W, strain FKS1 (second series), hits give low values 0.944 | S. cerevisiae deletion strains, locus YLR342W, strain FKS1, hits give low values 1.03 | S. cerevisiae deletion strains, locus YLR357W, strain rsc2, hits give low values 0.982 | S. cerevisiae deletion strains, locus YLR370C, strain arc18, hits give low values 0.995 | S. cerevisiae deletion strains, locus YLR371W, strain rom2, hits give low values 1 | S. cerevisiae deletion strains, locus YLR384C, strain iki3, hits give low values 0.997 | S. cerevisiae deletion strains, locus YLR418C, strain cdc73, hits give low values 0.962 | S. cerevisiae deletion strains, locus YML016C, strain PPZ1, hits give low values 1 | S. cerevisiae deletion strains, locus YML032C, strain rad52, hits give low values 1.03 | S. cerevisiae deletion strains, locus YML120C, strain ndi1, hits give low values 1 | S. cerevisiae deletion strains, locus YML124C, strain tub3, hits give low values 1.02 | S. cerevisiae deletion strains, locus YMR058W, strain fet3, hits give low values 1.01 | S. cerevisiae deletion strains, locus YMR078C, strain ctf18, hits give low values 1.02 | S. cerevisiae deletion strains, locus YMR125W, strain sto1, hits give low values 1 | S. cerevisiae deletion strains, locus YMR129W, hits give low values 1.01 | S. cerevisiae deletion strains, locus YMR205C, strain PFK2, hits give low values 0.981 | S. cerevisiae deletion strains, locus YMR223W, strain ubp8, hits give low values 1.02 | S. cerevisiae deletion strains, locus YMR231W, strain pep5, hits give low values 0.978 | S. cerevisiae deletion strains, locus YMR263W, strain SAP30, hits give low values 0.993 | S. cerevisiae deletion strains, locus YMR307W, strain GAS1, hits give low values 0.914 | S. cerevisiae deletion strains, locus YNL067W, strain RPL9B, hits give low values 0.993 | S. cerevisiae deletion strains, locus YNL071W, strain lat1, hits give low values 0.991 | S. cerevisiae deletion strains, locus YNL183C, strain NPR1, hits give low values 0.981 | S. cerevisiae deletion strains, locus YNL209W, strain ssb2, hits give low values 1.01 | S. cerevisiae deletion strains, locus YNL233W, strain BNI4, hits give low values 0.989 | S. cerevisiae deletion strains, locus YNL248C, strain rpa49, hits give low values 1.02 | S. cerevisiae deletion strains, locus YNL250W, strain rad50, hits give low values 1.05 | S. cerevisiae deletion strains, locus YNL271C, strain bni1, hits give low values 1.03 | S. cerevisiae deletion strains, locus YNL298W, strain CLA4, hits give low values 1.02 | S. cerevisiae deletion strains, locus YNL307C, strain MCK1, hits give low values 0.995 | S. cerevisiae deletion strains, locus YNL322C, strain KRE1 (second series), hits give low values 0.994 | S. cerevisiae deletion strains, locus YNR049C, strain mso1, hits give low values 1 | S. cerevisiae deletion strains, locus YNR052C, strain pop2, hits give low values 1.02 | S. cerevisiae deletion strains, locus YOL006C, strain TOP1, hits give low values 1.02 | S. cerevisiae deletion strains, locus YOL012C, strain htz1 0.644 | S. cerevisiae deletion strains, locus YOL147C, strain pex11, hits give low values 1.03 | S. cerevisiae deletion strains, locus YOR001W, strain rrp6, hits give low values 1.04 | S. cerevisiae deletion strains, locus YOR061W, strain CKA2, hits give low values 1.01 | S. cerevisiae deletion strains, locus YOR069W, strain VPS5, hits give low values 1 | S. cerevisiae deletion strains, locus YOR070C, strain gyp1, hits give low values 0.994 | S. cerevisiae deletion strains, locus YOR080W, strain dia2, hits give low values 1.01 | S. cerevisiae deletion strains, locus YOR083W, strain WHI5, hits give low values 0.987 | S. cerevisiae deletion strains, locus YOR106W, strain vam3, hits give low values 1.01 | S. cerevisiae deletion strains, locus YOR136W, strain idh2, hits give low values 1.03 | S. cerevisiae deletion strains, locus YOR144C, strain elg1, hits give low values 1.02 | S. cerevisiae deletion strains, locus YOR184W, strain ser1, hits give low values 0.991 | S. cerevisiae deletion strains, locus YOR231W, strain MKK1, hits give low values 0.984 | S. cerevisiae deletion strains, locus YOR265W, strain rbl2, hits give low values 0.992 | S. cerevisiae deletion strains, locus YOR270C, strain vph1, hits give low values 1.1 | S. cerevisiae deletion strains, locus YOR290C, strain snf2, hits give low values 0.98 | S. cerevisiae deletion strains, locus YOR316C, strain cot1, hits give low values 1.02 | S. cerevisiae deletion strains, locus YPL051W, strain arl3, hits give low values 0.984 | S. cerevisiae deletion strains, locus YPL078C, strain atp4, hits give low values 0.979 | S. cerevisiae deletion strains, locus YPL106C, strain sse1, hits give low values 0.997 | S. cerevisiae deletion strains, locus YPL240C, strain hsp82, hits give low values 0.999 | S. cerevisiae deletion strains, locus YPL241C, strain CIN2, hits give low values 1 | S. cerevisiae deletion strains, locus YPL256C, strain CLN2, hits give low values 0.98 | S. cerevisiae deletion strains, locus YPR119W, strain clb2, hits give low values 1.02 | S. cerevisiae deletion strains, locus YPR141C, strain kar3, hits give low values 1.01 | S. cerevisiae deletion strains, locus YPR163C, strain tif3, hits give low values 1.04 | S. cerevisiae deletion strains, locus YPR167C, strain met16, hits give low values 1.02 | S. cerevisiae deletion strains, strain wtn01, hits give low values 1.04 | S. cerevisiae strains, strain wild type, hits give low values 0.995
